Measured values: PubChem BioAssay (Tox21)
Results filed as inconclusive are left out. Active and inactive are the calls of the source. Unless noted, calls follow the shape of the dose curve; as a rule, active = well fitted curve in the direction sought with a large enough effect in the repeat runs; inconclusive = weak or mixed curves; inactive = no such curve, though single readings can be large; an effect the other way counts as inactive or inconclusive.

Test system: not listed separately
Experiment: qHTS assay to identify small molecule agonists of the AP-1 signaling pathway (AID 1159526; calls by dose curve)
Settings: ME-180 (cervical carcinoma) AP-1-bla reporter, beta-lactamase FRET ratio, 5 h; series mostly up to 76.8 µM; activation: at the top concentration
% is scaled to controls: 0 for no effect and ±100 for the full control effect.

SMILES | activation
COC(=O)c1ccccc1OC | -4.81% (inactive)
CNC(=O)c1ccccc1Sc1ccc2c(/C=C/c3ccccn3)n[nH]c2c1 | -8.02% [at 35.3 µM] (inactive)
O=C1CCc2cc(OCCCCc3nnnn3C3CCCCC3)ccc2N1 | 0.0651% [at 35.3 µM] (inactive)
CCC(C)[O-].CCC(C)[O-].CCOC(=O)/C=C(/C)[O-].[Al+3] | -1.31% (inactive)

Target: Retinoic acid receptor RXR-alpha (Homo sapiens) (UniProt P19793)
Experiment: qHTS assay to identify small molecule agonists of the RXR signaling pathway (AID 1159527; calls by dose curve; also: nearly all actives have a fitted effect of over 35% in size; also: potency is read from the fitted curve at half-maximal effect)
Settings: HEK293T RXRa-UAS-bla, beta-lactamase ratio, 16 h; series mostly up to 76.8 µM; activation: at the top concentration
How it was run: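 Compounds in DMSO were added to RXR-alpha-UAS-bla HEK 293T cells kept in 2% charcoal-stripped serum, and incubated 16 hr at 37 C with 5% CO2. Reporter signal came from a 2 hr B/G FRET substrate step.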

Retinoic acid receptor RXR-alpha (Homo sapiens), sequence (P19793 whole entry, looked up): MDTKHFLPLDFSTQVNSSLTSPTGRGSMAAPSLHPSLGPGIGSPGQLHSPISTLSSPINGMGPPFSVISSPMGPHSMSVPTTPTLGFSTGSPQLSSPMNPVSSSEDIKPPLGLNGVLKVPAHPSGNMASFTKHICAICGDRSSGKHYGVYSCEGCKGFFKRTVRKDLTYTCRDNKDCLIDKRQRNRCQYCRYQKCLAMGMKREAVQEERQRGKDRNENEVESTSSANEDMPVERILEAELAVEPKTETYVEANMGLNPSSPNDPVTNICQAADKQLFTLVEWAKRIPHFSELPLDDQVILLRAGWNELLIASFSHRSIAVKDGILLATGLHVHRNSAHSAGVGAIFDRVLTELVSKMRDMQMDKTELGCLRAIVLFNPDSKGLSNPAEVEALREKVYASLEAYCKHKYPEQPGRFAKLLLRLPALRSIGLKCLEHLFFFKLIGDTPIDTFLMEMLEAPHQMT

SMILES | activation | Potency
CCCC[P+](C)(CCCC)CCCC | 2.86% (inactive) | 
CC[N+](CC)(CC)CCOC(=O)C(C1CCCC1)C1CCCC1 | -11.5% [at 35.3 µM] (inactive) | 
CC(CCc1ccccc1)NCC(O)c1ccc(O)c(C(N)=O)c1 (stereo not given) | -3.32% (inactive) | 
CC(C)(C)CC(C)(C)c1ccc(Nc2ccc(C(C)(C)CC(C)(C)C)cc2)cc1 | 3.93% [at 6.98 µM] (inactive) | 
Cc1ccc(-c2ccccc2)cc1 | -2.67% (inactive) | 
CCCCNS(=O)(=O)c1ccc(C)cc1 | 4.93% (inactive) | 
Clc1sc(Cl)c(Cl)c1Cl | 4.9% (inactive) | 
Cc1ccc(O)c(O)c1 | -19% (inactive) | 
COc1cc(S(=O)(=O)O)c(C)cc1N=Nc1c(O)ccc2cc(S(=O)(=O)O)ccc12 | -0.632% (inactive) | 
O=[N+]([O-])c1cccc(C(F)(F)F)c1 | -5.09% (inactive) | 
CN(C)Cc1cc(C(C)(C)C)c(O)c(C(C)(C)C)c1 |  | 11 µM (active)
O=c1[nH]c(=O)n([C@H]2C[C@H](O)[C@@H](CO)O2)cc1F | 9.9% [at 35.3 µM] (inactive) | 
CCCCCCCCCCCCOC(=O)c1ccc(O)cc1 | -3.53% (inactive) | 
CCCCCCCC/C=C\CCCCCCCCN | -9.36% [at 35.3 µM] (inactive) | 
CN(C)CCN1CCN(c2cccc(Cl)c2)C1=O | 1.57% [at 35.3 µM] (inactive) | 
COC(=O)c1ccccc1OC | 10.8% (inactive) | 

Test system: not listed separately
Experiment: qHTS assay to identify small molecule agonists of the RXR signaling pathway - cell viability counter screen (AID 1159529); also: nearly all actives have a fitted effect of over 50% in size; also: potency is read from the fitted curve at half-maximal effect;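 as to activity change, negative = cytotoxicity: HEK 293T cells carrying an RXR-alpha UAS beta-lactamase reporter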
Settings: RXR-alpha-bla HEK293T viability, CellTiter-Glo, 16 h; series mostly up to 76.8 µM; activity change, negative = cytotoxicity: at the top concentration
How it was run: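 Counter screen: CellTiter-Glo luminescence. Cells: RXR-alpha-UAS-bla HEK 293T. Medium: 2% charcoal-stripped FBS. Treatment: 16 h, 37 C. Reagent incubation: 30 min, RT.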

SMILES | activity change, negative = cytotoxicity | Potency
COC(=O)C1=C(C)NC(C)=C(C(=O)OCCN2CCN(C(c3ccccc3)c3ccccc3)CC2)C1c1cccc([N+](=O)[O-])c1 (stereo not given) | -20.3% [at 35.3 µM] (inactive) | 
CCCC[P+](C)(CCCC)CCCC | -15.3% (inactive) | 
CC[N+](CC)(CC)CCOC(=O)C(C1CCCC1)C1CCCC1 | -14.6% [at 35.3 µM] (inactive) | 
O=C1C(c2[nH]c3ccc(S(=O)(=O)O)cc3c2O)=Nc2ccc(S(=O)(=O)O)cc21 | -1.51% (inactive) | 
CC(CCc1ccccc1)NCC(O)c1ccc(O)c(C(N)=O)c1 (stereo not given) | -25.2% (inactive) | 
O=C(O)c1cc(O)c2ccccc2c1O |  | 30.9 µM (active)
O=C(O)c1cccc(C(F)(F)F)c1 | 17.5% (inactive) | 
COc1ccc(-c2coc3cc(O)ccc3c2=O)cc1 | 8.64% (inactive) | 
NC(=S)NC(N)=S | -19.8% (inactive) | 
CC(C)(C)CC(C)(C)c1ccc(Nc2ccc(C(C)(C)CC(C)(C)C)cc2)cc1 | 2.3% [at 6.97 µM] (inactive) | 
CC(C)=CCC1=C(O)c2ccccc2C(=O)C1=O | -24.6% (inactive) | 
O=C(Oc1ccccc1)Oc1ccccc1 | -23.7% (inactive) | 
Cc1ccc(-c2ccccc2)cc1 | 2.48% (inactive) | 
CCCCNS(=O)(=O)c1ccc(C)cc1 | -5.29% (inactive) | 
Clc1sc(Cl)c(Cl)c1Cl | 1.91% (inactive) | 
Cc1ccc(O)c(O)c1 | -13.9% (inactive) | 
COc1cc(S(=O)(=O)O)c(C)cc1N=Nc1c(O)ccc2cc(S(=O)(=O)O)ccc12 | -0.51% (inactive) | 

SMILES | activity change, negative = cytotoxicity | Potency
O=C(O)CCN(C1(C(=O)NO)CCCC1)S(=O)(=O)c1ccc(Oc2ccc(F)cc2)cc1 | 5.42% (inactive) | 
O=[N+]([O-])c1cccc(C(F)(F)F)c1 | 4.11% (inactive) | 
CC1=Nc2ccccc2C1(C)C | 0.527% (inactive) | 
OCCN1CCN(CCCN2c3ccccc3Sc3ccc(C(F)(F)F)cc32)CC1 |  | 23.9 µM (active)
COc1cc(/C=C/c2ccccc2)oc(=O)c1 | 1.19% (inactive) | 
O=c1[nH]c(=O)n([C@H]2C[C@H](O)[C@@H](CO)O2)cc1F | 9.87% [at 35.3 µM] (inactive) | 
C=C(CC)C(=O)c1ccc(OCC(=O)O)c(Cl)c1Cl | -7.94% [at 35.3 µM] (inactive) | 
CCCCCCCCCCCCOC(=O)c1ccc(O)cc1 | -1.63% (inactive) | 
Nc1ccc(Oc2ccc(Cl)cc2)cc1 | 3.41% (inactive) | 
CCCCCCCC/C=C\CCCCCCCCN | -1.48% [at 35.3 µM] (inactive) | 
CN(C)CCN1CCN(c2cccc(Cl)c2)C1=O | -18% [at 35.3 µM] (inactive) | 
COC(=O)c1ccccc1OC | 5.54% (inactive) | 
O=C1CCc2cc(OCCCCc3nnnn3C3CCCCC3)ccc2N1 | 12.3% [at 35.3 µM] (inactive) | 
COC1=C(OC)C(=O)C(CCCCCCCCCCO)=C(C)C1=O | -16.4% [at 35.3 µM] (inactive) | 
CCC(C)[O-].CCC(C)[O-].CCOC(=O)/C=C(/C)[O-].[Al+3] | -2.02% (inactive) | 
CN(C)[C@@H](CCOc1cccc2ccccc12)c1ccccc1 |  | 21.3 µM (active)

Test system: not listed separately
Experiment: qHTS assay to identify small molecule antagonists of the retinoid acid receptor (RAR) signaling pathway - cell viability counter screen (AID 1159551); also: nearly all actives have a fitted effect of over 35% in size; also: potency is read from the fitted curve at half-maximal effect
Settings: C3RL4 cells viability, ATP luminescence (CellTiter-Glo), 6 h; series mostly up to 92.4 µM; activity change, negative = cytotoxicity: at the top concentration
How it was run: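 Seed C3RL4 cells; next day add compound, then retinol to 1 uM final; incubate 6 h at 37 C; add CellTiter-Glo; read luminescence after 30 min at RT.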

SMILES | activity change, negative = cytotoxicity | Potency
COC(=O)C1=C(C)NC(C)=C(C(=O)OCCN2CCN(C(c3ccccc3)c3ccccc3)CC2)C1c1cccc([N+](=O)[O-])c1 (stereo not given) | -3.09% [at 42.5 µM] (inactive) | 
CCCC[P+](C)(CCCC)CCCC | 4.29% (inactive) | 
CC[N+](CC)(CC)CCOC(=O)C(C1CCCC1)C1CCCC1 | -0.733% [at 42.5 µM] (inactive) | 
CC(CCc1ccccc1)NCC(O)c1ccc(O)c(C(N)=O)c1 (stereo not given) | -0.607% (inactive) | 
CCO[C@@H]1O[C@H](C(COCc2ccccc2)OCc2ccccc2)[C@H](OCc2ccccc2)[C@H]1O (stereo not given in full) | 0.0563% [at 42.5 µM] (inactive) | 
O=C(O)c1cc(O)c2ccccc2c1O |  | 61.1 µM (active)
O=C(O)c1cccc(C(F)(F)F)c1 | -0.946% (inactive) | 
COc1ccc(-c2coc3cc(O)ccc3c2=O)cc1 | 0.875% (inactive) | 
NC(=S)NC(N)=S | -9.26% (inactive) | 
CC(C)(C)CC(C)(C)c1ccc(Nc2ccc(C(C)(C)CC(C)(C)C)cc2)cc1 | 0.648% [at 8.39 µM] (inactive) | 
CC(C)=CCC1=C(O)c2ccccc2C(=O)C1=O | -4.88% (inactive) | 
O=C(Oc1ccccc1)Oc1ccccc1 | -2.55% (inactive) | 
Cc1ccc(-c2ccccc2)cc1 | 0.57% (inactive) | 
CCCCNS(=O)(=O)c1ccc(C)cc1 | -1.26% (inactive) | 
Clc1sc(Cl)c(Cl)c1Cl | -0.0282% (inactive) | 
CCCc1ccc(OCC(=O)N2CCN(C(=O)COc3ccc(CCC)cc3OC)CC2)c(OC)c1 | -1.51% [at 42.5 µM] (inactive) | 

SMILES | activity change, negative = cytotoxicity | Potency
O=C(O)CCN(C1(C(=O)NO)CCCC1)S(=O)(=O)c1ccc(Oc2ccc(F)cc2)cc1 | -0.16% (inactive) | 
O=[N+]([O-])c1cccc(C(F)(F)F)c1 | 1.49% (inactive) | 
OCCN1CCN(CCCN2c3ccccc3Sc3ccc(C(F)(F)F)cc32)CC1 | -4.36% [at 42.5 µM] (inactive) | 
COc1cc(/C=C/c2ccccc2)oc(=O)c1 | 2.51% (inactive) | 
CN(C)Cc1cc(C(C)(C)C)c(O)c(C(C)(C)C)c1 | -3.58% (inactive) | 
O=c1[nH]c(=O)n([C@H]2C[C@H](O)[C@@H](CO)O2)cc1F | 6.16% [at 42.5 µM] (inactive) | 
C=C(CC)C(=O)c1ccc(OCC(=O)O)c(Cl)c1Cl | 4.83% [at 42.5 µM] (inactive) | 
CCCCCCCCCCCCOC(=O)c1ccc(O)cc1 | -2.07% (inactive) | 
Nc1ccc(Oc2ccc(Cl)cc2)cc1 | -1.66% (inactive) | 
CN(C)CCN1CCN(c2cccc(Cl)c2)C1=O | -0.974% [at 42.5 µM] (inactive) | 
COC(=O)c1ccccc1OC | 2.53% (inactive) | 
O=C(O)O | 2.76% [at 8.39 µM] (inactive) | 
CNC(=O)c1ccccc1Sc1ccc2c(/C=C/c3ccccn3)n[nH]c2c1 | -6.15% [at 42.5 µM] (inactive) | 
O=C1CCc2cc(OCCCCc3nnnn3C3CCCCC3)ccc2N1 | 2.65% [at 42.5 µM] (inactive) | 
COC1=C(OC)C(=O)C(CCCCCCCCCCO)=C(C)C1=O | -5.96% [at 42.5 µM] (inactive) | 
CCc1oc2ccccc2c1C(=O)c1cc(I)c(O)c(I)c1 | -6.3% [at 42.5 µM] (inactive) | 
